In the library only some 2.4% were active in any assay of this set; here they are far more common.
FEN1 inhibitor = blocks human flap endonuclease 1; Potency, µM (top dose mostly 114 µM), hits mostly inhibitors; 390,000 compounds, 0.35% hits; Recombinant FEN1 flap cleavage, fluorescence, 15 min; AID 588795; also: nearly all actives have a fitted effect of over 65% in size
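Read-out was taken twice, immediately and after 15 min, following addition of 50 nM substrate to 10 nM FEN1 that had sat with test compound for 15 min at room temperature. Curves came from a four-parameter Hill model.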
WRN inhibitor = blocks human WRN helicase; Q14191; WRN helicase unwinding, fluorescent forked duplex, kinetic; Potency, µM (highest dose often 114 µM), hits mostly inhibitors; 360,000 compounds, 0.46% hits; also: nearly all actives have a fitted effect of over 55% in size
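Kinetic fluorescence helicase assay: unwinding of a quenched forked DNA duplex (100 nM final) with 2 mM ATP final raises red fluorescence (525/598 nm). Compounds sat 15 min at room temperature with 20 nM WRN beforehand.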
Pol iota inh = DNA polymerase iota (human) inhibition | Q9UNA4 | Pol iota fluorescent replication assay, 10 min | Potency, µM (series often up to 115 µM), usual class: inhibitors | 390,000 compounds, 1% hits | AID 588590
Target sequence (Q9UNA4 whole entry, looked up): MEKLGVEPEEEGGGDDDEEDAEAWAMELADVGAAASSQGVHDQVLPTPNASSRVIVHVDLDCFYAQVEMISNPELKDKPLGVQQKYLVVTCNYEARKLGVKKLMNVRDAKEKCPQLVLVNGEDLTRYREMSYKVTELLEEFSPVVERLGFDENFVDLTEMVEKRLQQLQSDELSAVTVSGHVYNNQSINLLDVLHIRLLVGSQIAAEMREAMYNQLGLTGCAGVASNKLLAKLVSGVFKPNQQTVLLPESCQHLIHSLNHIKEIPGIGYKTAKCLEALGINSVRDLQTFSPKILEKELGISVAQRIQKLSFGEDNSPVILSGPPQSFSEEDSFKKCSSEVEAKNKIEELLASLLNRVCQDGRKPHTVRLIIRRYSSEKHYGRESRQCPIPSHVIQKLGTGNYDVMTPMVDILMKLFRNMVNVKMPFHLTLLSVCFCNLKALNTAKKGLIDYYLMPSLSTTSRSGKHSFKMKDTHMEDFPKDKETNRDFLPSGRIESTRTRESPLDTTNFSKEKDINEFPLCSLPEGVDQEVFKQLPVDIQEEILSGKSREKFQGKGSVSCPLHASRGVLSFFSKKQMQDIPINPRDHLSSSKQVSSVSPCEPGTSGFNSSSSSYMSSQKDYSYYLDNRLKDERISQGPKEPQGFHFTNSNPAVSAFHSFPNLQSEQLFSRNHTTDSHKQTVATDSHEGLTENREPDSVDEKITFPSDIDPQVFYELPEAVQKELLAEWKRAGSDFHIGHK
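Fluorescent replication assay read twice, at 0 min and 10 min after adding 50 nM (final) substrate. Enzyme (10 nM) and compounds were first incubated 15 min at room temperature; enzyme-free buffer wells were negative controls.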
POLH inh = inhibitors of human DNA polymerase eta; Q9Y253; recombinant Pol eta, fluorescent DNA replication assay; Potency, µM (series often up to 114 µM), usual class: inhibitors; 390,000 compounds, 1.2% hits; AID 588591
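Fluorescent replication assay: 50 nM final substrate added after a 15 min room-temperature compound preincubation with 10 nM enzyme. Signal taken at 0 min and again at 10 min.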
POLK inh = blocks human DNA polymerase kappa activity. Q9UBT6. purified Pol kappa, fluorescent DNA synthesis assay, 10 min. Potency, µM (series often up to 107 µM), usual class: inhibitors. 400,000 compounds, 0.53% hits
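Inhibition of 10 nM Pol kappa is measured by a fluorescent read-out at 0 and 10 min following addition of 50 nM substrate (final), with a 15-min room-temperature compound preincubation.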
Pol beta inh = blocks human DNA polymerase beta activity; Potency, µM (series often up to 114 µM), most hits filed as inhibitors; P06746; Pol beta primer extension/strand displacement, fluorescence kinetic; 340,000 compounds, 1.3% hits; AID 485314
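Pol beta (10 nM) and compounds were preincubated 15 min at room temperature, then 50 nM substrate (final) started primer extension/strand displacement. Reads were taken at 0 and 10 min; concentration-response data were fitted to a four-parameter Hill equation.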
Each line names hits and unclear results; the compound was inactive in the other large screens. Calls follow the shape of the dose curve; as a rule, active = well fitted curve in the direction sought with a large enough effect; inconclusive = small, poorly fitted or top-dose-only effect, or another doubt; inactive = no such curve, though single readings can be large; an effect the other way counts as inactive or inconclusive.

CCCCn1c(=O)[nH]c2nc3cc(N)ccc3nc2c1=O	FEN1 inhibitor inconclusive, WRN inhibitor 50µM, Pol iota inh 1.3µM, Pol beta inh 5.6µM
CN(C)c1ccc(N=Nc2ccc(S(N)(=O)=O)cc2)cc1	Pol iota inh 20µM, POLH inh inconclusive, Pol beta inh inconclusive
Cc1c(C(=O)N2CCC(C)CC2)c(S(=O)(=O)Nc2cccc(C(F)(F)F)c2)c(C)n1C	none (no result: WRN inhibitor)
Cc1nnc(N/N=C/c2ccccc2F)n1N	Pol iota inh inconclusive
O=c1c(O)c(-c2ccccc2)oc2cc(O)cc(O)c12	none (no result: Pol beta inh)
COc1ccc(/C=C2/CCC(CN3CCOCC3)C2=O)cc1 (stereo not given)	WRN inhibitor 14µM, Pol iota inh inconclusive, POLH inh inconclusive (no result: Pol beta inh)
CCCN1CNc2c(c(=O)[nH]c(=S)n2CCc2ccc(Cl)cc2Cl)C1	none (no result: WRN inhibitor, POLH inh, Pol beta inh)
CCN(CC)c1nn2c(=O)c(C(=O)NCc3ccc(OC)cc3OC)cnc2s1	none (no result: WRN inhibitor)
O=[N+]([O-])c1ccccc1/C=C/c1ccnc2ccccc12	Pol iota inh inconclusive (no result: WRN inhibitor, POLH inh, Pol beta inh)
COc1ccc(NC(=O)c2cc3c(s2)-c2c(C)cccc2OC3)cc1Cl	POLH inh inconclusive, Pol beta inh 11µM (no result: WRN inhibitor)
COc1ccc(-c2cc(-c3cccs3)c(C#N)c(SCC(=O)NCc3ccco3)n2)cc1	Pol beta inh 13µM
COc1ccc(N2CCN(C(CNC(=O)C(=O)NCCc3ccccc3)c3cccnc3)CC2)cc1 (stereo not given)	none (no result: WRN inhibitor)
COc1ccc(/[N+]([O-])=C/c2ccco2)cc1	Pol iota inh inconclusive, POLH inh 89µM (no result: Pol beta inh)
COCc1cc(/C=N\NC(=O)c2ccc(Cl)cc2)ccc1OC	none
N/C(=N\OS(=O)(=O)c1ccccc1)c1ccncc1	Pol iota inh 20µM
Cc1ccc(/C=C2\SC(=S)N(c3cccnc3)C2=O)o1	Pol iota inh inconclusive, POLK inh 50.1µM
CCOc1cc(CNc2ccc3cn[nH]c3c2)ccc1OC	FEN1 inhibitor 35µM, Pol iota inh inconclusive, POLH inh inconclusive
Oc1ccc2c(c1)OC(c1ccc(O)c(O)c1)C(O)C2 (stereo not given)	POLK inh 10µM (no result: FEN1 inhibitor, WRN inhibitor, Pol iota inh, POLH inh, Pol beta inh)
O=C(CSc1ncn[nH]1)N1N=C2/C(=C/c3ccccc3)CCCC2C1c1ccccc1 (stereo not given)	none
Cc1cccc2sc(NC(=O)C3CCCO3)nc12 (stereo not given)	none
Cc1cccc(N2CCN(S(=O)(=O)c3ccc4[nH]c(=O)ccc4c3)CC2)c1C	Pol iota inh inconclusive
CC[C@]12c3[nH]c4cc(-c5ccco5)ccc4c3CCN1C(=O)[C@@H](CC(=O)NCc1ccco1)C[C@@H]2C(=O)N1CCN(C(=O)c2ccco2)CC1	Pol iota inh 50µM (no result: Pol beta inh)
COc1ccc(N2Cc3cccc(C(=O)Nc4ccc(C)c(C)c4)c3C2=O)cc1	Pol iota inh inconclusive, Pol beta inh 11µM (no result: WRN inhibitor)
O=C1CC(C(=O)Nc2ccc(C(=O)O)cc2)C(c2ccccc2)O1 (stereo not given)	none
CCOc1ccc(OCC)c(NC(=O)c2cc(-c3cccs3)nc3ccccc23)c1	Pol iota inh 89.1µM, POLK inh inconclusive (no result: WRN inhibitor)
O=C(N/N=C/C(Br)=C/c1ccccc1)c1n[nH]c2c1CCC2	Pol iota inh 3.5µM, POLH inh inconclusive, POLK inh inconclusive
Cc1ccc(Nc2nnc(SC/C(O)=C(\C#N)c3nc4ccccc4[nH]3)s2)c(C)c1	Pol iota inh inconclusive, POLH inh 32µM
CCOC(=O)c1ccccc1NS(=O)(=O)c1ccccc1F	Pol iota inh 79.4µM
CC(/C=C/c1ccco1)=N\NC(=O)c1cc(C)[nH]n1	WRN inhibitor inconclusive, Pol iota inh 17.8µM, POLH inh 79.4µM, POLK inh inconclusive, Pol beta inh 20µM
O=C1C2C(C(=O)N1/N=C/c1ccc([N+](=O)[O-])o1)C1C=CC2C12CC2 (stereo not given)	POLH inh inconclusive
COc1ccc(NC(=O)/C(Cl)=C(/Cl)S(=O)(=O)Cc2ccc(C)cc2)cn1	WRN inhibitor 50µM, Pol iota inh inconclusive, POLH inh 14µM
C[C@]12O[C@H](C[C@]1(O)CO)n1c3ccccc3c3c4c(c5c6ccccc6n2c5c31)CNC4=O	none (no result: FEN1 inhibitor, WRN inhibitor, Pol iota inh, POLH inh, Pol beta inh)
C=CCn1c(N/N=C/c2ccc(O)cc2)nc2ccccc2c1=O	none
O=C(NCc1ccc2c(c1)OCO2)c1ccc(Br)cc1	none
CCOc1ccccc1CNC(=O)c1cc2c(=O)n(Cc3ccccc3)ccc2nc1C	Pol iota inh inconclusive, Pol beta inh 25µM (no result: WRN inhibitor)
COc1cc(NC(=O)COc2ccccc2[N+](=O)[O-])ccc1NC(=O)c1cccs1	Pol iota inh inconclusive, POLH inh inconclusive, Pol beta inh inconclusive
Cc1cc(=O)[nH]c(-n2[nH]c3c(c2=O)CCCC3)n1	Pol iota inh 14.1µM
COc1ccc(NC(=O)NNC(=O)c2ccc(-c3ccccc3)cc2)cc1	Pol iota inh inconclusive, Pol beta inh 7.9µM
O=C1SC(SCc2ccccc2)=N/C1=C\c1ccco1	FEN1 inhibitor inconclusive, WRN inhibitor 50µM, Pol iota inh 11µM, POLH inh 79µM, POLK inh 32µM, Pol beta inh 35µM
c1ccc(-c2cc(-c3nn4c(-c5ccco5)nnc4s3)c3ccccc3n2)cc1	Pol iota inh inconclusive, POLH inh inconclusive, POLK inh inconclusive
COc1ccccc1NCC(=O)c1ccc(Cl)cc1	POLH inh inconclusive, Pol beta inh 89µM
O=C(CC(C(=O)O)n1ccnc1)c1ccc(Cl)cc1 (stereo not given)	Pol iota inh inconclusive (no result: WRN inhibitor, POLH inh, Pol beta inh)
COc1ccccc1N(C(C)=O)C1=C(Cl)C(=O)c2ccccc2C1=O	POLH inh 50µM (no result: FEN1 inhibitor, Pol iota inh, POLK inh, Pol beta inh)
O=C1c2c(O)cc(O)cc2O[C@H](c2ccc(O)c(O)c2)[C@@H]1O	Pol beta inh 3.5µM (no result: FEN1 inhibitor, WRN inhibitor, Pol iota inh, POLH inh, POLK inh)
O=C1C2C3C=CC(C3)C2C(=O)N1/N=C/c1ccc(-c2ccccc2[N+](=O)[O-])o1 (stereo not given)	none
Cc1cccc(C)c1OCc1cn(CC(=O)c2ccc(O)cc2)nn1	Pol iota inh 7.9µM (no result: Pol beta inh)

Screening data from PubChem BioAssay.
